From PubChem BioAssay
The source made the active and inactive calls.

Columns and labels:
[1] = compounds binding Alexa647 anti-His antibody – biochemical, small-molecule microarray, 635 nm fluorescence, artefact control for SMM control protein annotation, primary screen (AID 1128); conditions: higher = more signal;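 also: score merges feature fluorescence with signal-to-noise for each printed compound spot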
[2] = test system: Human papillomavirus type 1a E7 protein (residues 1-88); assay: HPV1a E7 small-molecule binders, primary screen, biochemical, small-molecule microarray, residues 1-88, 635 nm (AID 1129); conditions: small-molecule microarray binding, fluorescence 635 nm; higher = more signal
[3] = target: Focal adhesion kinase 1 (Homo sapiens) (UniProt Q05397); assay: PTK2 protein binding on printed compound slides – biochemical, small-molecule microarray, 635/667 nm fluorescence, BSA, DTT, primary screen (AID 1130); conditions: 635 nm fluorescence, higher = more signal;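 also: composite of spot emission at 667 nm and signal to noise over triplicate slides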
[4] = test system: Fibrinogen (Alexa647-labelled); assay: Alexa647-fibrinogen binding to printed small molecules – biochemical, small-molecule microarray, 635/667 nm fluorescence, artefact control for SMM control-protein annotation, profiling panel (AID 1131); conditions: fibrinogen-A647 binding fluorescence, higher = more signal;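 also: z-score merges 667 nm fluorescence with per-spot signal-to-noise over triplicate slides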
[5] = target: Follistatin (Homo sapiens) (UniProt P19883); assay: FST protein binding to printed compounds – biochemical, small-molecule microarray, 635/667 nm fluorescence, primary screen (AID 1132); conditions: 635 nm fluorescence, higher = more signal
[6] = target: Fibroblast growth factor 2 (Homo sapiens) (UniProt P09038); assay: basic fibroblast growth factor binding to printed compounds – biochemical, small-molecule microarray, 635/667 nm fluorescence, primary screen (AID 1133); conditions: FGF2, fluorescence 635/667, higher = more signal
[7] = JC-1 mitochondrial potential readout, lung cancer cells – cell-based, A549, JC-1 fluorescence, basal, 24 h, 100 nL, profiling panel (AID 1138); conditions: higher = more signal;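 also: A549 lung adenocarcinoma cells under basal conditions with no added stimulus; test concentration not given here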
Lefty1 = Lefty1 protein binding to printed compounds – biochemical, small-molecule microarray, 635/667 nm fluorescence, primary screen (AID 1139); conditions: fluorescence 635/667, higher = more signal
[8] = test system: wheat germ agglutinin (Triticum aestivum), Alexa647-labelled; assay: Alexa647-WGA lectin binding to printed small molecules – biochemical, small-molecule microarray, 635/667 nm fluorescence, artefact control for SMM control-protein annotation, profiling panel (AID 1140); conditions: WGA-A647 binding, 635 nm fluorescence, higher = more signal;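 also: score merges 667 nm feature emission with signal to noise over triplicate slides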
[9] = target: Luciferin 4-monooxygenase (Photinus pyralis) (UniProt P08659); assay: inhibition of purified Photinus pyralis luciferase – biochemical, luminescence, purified enzyme, 2006 set, primary screen (AID 1141); conditions: purified firefly luciferase, SteadyGlo luminescence, 30 min; higher = more signal, called active from +8 up or from −8 down;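 also: cell-free assay with purified firefly luciferase at 100 ng per well in PBS; test concentration not given here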
Luciferin 4-monooxygenase (Photinus pyralis), sequence (P08659 whole entry, looked up): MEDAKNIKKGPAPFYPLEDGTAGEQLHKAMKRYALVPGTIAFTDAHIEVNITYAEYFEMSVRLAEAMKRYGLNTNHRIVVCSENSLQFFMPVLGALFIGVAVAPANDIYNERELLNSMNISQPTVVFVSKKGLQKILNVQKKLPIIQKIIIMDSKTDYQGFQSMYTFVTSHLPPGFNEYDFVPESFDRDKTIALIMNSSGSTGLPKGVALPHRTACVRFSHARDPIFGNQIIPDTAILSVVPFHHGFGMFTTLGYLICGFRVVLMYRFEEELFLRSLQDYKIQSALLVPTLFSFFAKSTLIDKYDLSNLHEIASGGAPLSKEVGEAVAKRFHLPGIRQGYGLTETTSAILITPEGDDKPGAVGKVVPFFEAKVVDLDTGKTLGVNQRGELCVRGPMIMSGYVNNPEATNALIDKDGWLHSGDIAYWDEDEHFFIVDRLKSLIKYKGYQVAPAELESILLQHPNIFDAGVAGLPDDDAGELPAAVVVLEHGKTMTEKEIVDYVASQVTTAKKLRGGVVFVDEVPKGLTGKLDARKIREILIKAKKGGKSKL

Focal adhesion kinase 1 (Homo sapiens), sequence (Q05397 whole entry, looked up): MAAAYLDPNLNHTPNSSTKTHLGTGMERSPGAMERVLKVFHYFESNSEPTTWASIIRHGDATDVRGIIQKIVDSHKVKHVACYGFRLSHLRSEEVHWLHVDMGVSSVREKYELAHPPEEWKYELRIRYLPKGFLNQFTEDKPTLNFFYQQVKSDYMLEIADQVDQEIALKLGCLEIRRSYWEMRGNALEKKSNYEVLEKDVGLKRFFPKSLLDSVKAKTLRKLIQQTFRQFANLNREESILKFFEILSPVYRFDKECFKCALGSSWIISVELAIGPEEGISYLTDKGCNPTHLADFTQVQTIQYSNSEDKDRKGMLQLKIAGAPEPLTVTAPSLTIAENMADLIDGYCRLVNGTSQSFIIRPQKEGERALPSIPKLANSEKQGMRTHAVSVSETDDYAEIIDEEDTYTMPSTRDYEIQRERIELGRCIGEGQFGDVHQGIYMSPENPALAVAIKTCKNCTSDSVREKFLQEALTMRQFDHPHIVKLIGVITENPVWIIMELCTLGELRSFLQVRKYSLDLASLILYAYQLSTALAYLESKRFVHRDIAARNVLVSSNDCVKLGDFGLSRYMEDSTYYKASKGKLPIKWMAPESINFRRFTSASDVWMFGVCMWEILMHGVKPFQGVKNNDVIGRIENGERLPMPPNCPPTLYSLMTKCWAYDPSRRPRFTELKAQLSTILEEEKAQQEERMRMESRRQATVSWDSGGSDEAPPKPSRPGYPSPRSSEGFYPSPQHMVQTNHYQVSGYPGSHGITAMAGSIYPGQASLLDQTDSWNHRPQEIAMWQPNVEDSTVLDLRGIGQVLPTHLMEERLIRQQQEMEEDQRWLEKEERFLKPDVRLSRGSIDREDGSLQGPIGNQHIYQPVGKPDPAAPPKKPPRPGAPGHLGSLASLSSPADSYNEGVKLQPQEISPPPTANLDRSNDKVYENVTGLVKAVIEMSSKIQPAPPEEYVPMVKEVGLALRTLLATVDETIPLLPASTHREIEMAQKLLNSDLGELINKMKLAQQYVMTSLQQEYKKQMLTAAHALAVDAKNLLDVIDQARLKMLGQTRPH
Follistatin (Homo sapiens), sequence (P19883 whole entry, looked up): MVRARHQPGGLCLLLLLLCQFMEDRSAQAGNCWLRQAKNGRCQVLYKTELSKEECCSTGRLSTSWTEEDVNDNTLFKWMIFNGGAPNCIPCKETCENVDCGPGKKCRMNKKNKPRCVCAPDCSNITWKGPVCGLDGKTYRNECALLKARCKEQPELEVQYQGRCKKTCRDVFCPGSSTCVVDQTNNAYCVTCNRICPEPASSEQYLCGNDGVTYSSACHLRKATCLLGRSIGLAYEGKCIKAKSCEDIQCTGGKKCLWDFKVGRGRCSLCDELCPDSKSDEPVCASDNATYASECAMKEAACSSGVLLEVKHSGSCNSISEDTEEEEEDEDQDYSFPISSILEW
Fibroblast growth factor 2 (Homo sapiens), sequence (P09038 whole entry, looked up): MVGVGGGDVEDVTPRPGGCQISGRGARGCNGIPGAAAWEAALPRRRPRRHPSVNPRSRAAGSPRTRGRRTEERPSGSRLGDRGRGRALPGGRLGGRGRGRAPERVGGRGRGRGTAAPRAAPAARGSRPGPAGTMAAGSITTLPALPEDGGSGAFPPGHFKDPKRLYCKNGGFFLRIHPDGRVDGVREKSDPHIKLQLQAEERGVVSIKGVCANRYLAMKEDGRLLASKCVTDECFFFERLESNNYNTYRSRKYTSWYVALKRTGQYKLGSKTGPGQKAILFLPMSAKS

Structure (SMILES) | composite z-score [1] | composite z-score [2] | composite z-score [3] | composite z-score [4] | composite z-score [5] | composite z-score [6] | z-score [7] | composite z-score (Lefty1) | composite z-score [8] | z-score [9]
O=C(NN=C1C[C@@H](O)[C@@H](O)[C@@H]2[C@@H]3C(=O)N(C4CCCCC4)C(=O)[C@@H]3CC[C@@H]12)OCc1ccccc1 | 0.0161 | 0.139 | 0.0639 | 0.294 | 0.0434 | 0.243 | 0.163 | -0.0104 | -0.132 | -0.427 (inactive)
COc1ccc(O[C@H]2C=C[C@@H](c3ccccc3)O[C@@H]2COC(=O)CCC(C)=NOC[C@@H](O)[C@H]2O[C@@H]3OC(C)(C)O[C@@H]3[C@H]2O)cc1 | 0.977 | 0.835 | 0.179 | 0.536 | 0.697 | 0.439 | -0.206 | 0.334 | -0.13 | 0.302 (inactive)
COC(=O)CC=C[C@@H](C)[C@@H](C=NOCC[C@@H]1C=C[C@H](OC(C)=O)[C@@H](COC(C)=O)O1)NS(=O)(=O)c1ccc(C)cc1 | 2.34 | -0.185 | 0.15 | -0.329 | 0.273 | 0.237 | -0.482 | 0.36 | -0.477 | 1.2 (inactive)
COc1cccc([C@H]2Oc3ccc(OC)cc3C(=NO[C@@H]3O[C@H](COC(C)=O)[C@@H](OC(C)=O)[C@H](OC(C)=O)[C@H]3OC(C)=O)[C@@H]2O)c1 | 0.238 | 0.23 | 0.478 | -0.339 | -0.0006 | 0.192 | -0.172 | 0.228 | -0.639 | 0.713 (inactive)
COc1ccc(C#C[C@@H]2C=C[C@H](OC(C)=O)[C@@H](COC(C)=O)O2)cc1 | 1.01 | 0.282 | 0.0919 | 0.0177 | 0.567 | 0.183 | 0.0859 | 0.649 | 0.217 | -1.06 (inactive)
C[C@@H](c1ccccc1)N1C(=O)[C@H]2[C@H]3[C@H](O)[C@H](O)CC(=NOCc4ccccc4)[C@H]3CC[C@H]2C1=O | 1.2 | 1.17 | 0.0785 | 0.823 | 0.287 | 0.181 | 1.06 | 0.295 | 0.0559 | 0.0057 (inactive)
CO[C@H]1COC(=O)[C@H](C)NC(=O)[C@@H](C)COC(=O)[C@H]2CCCN2C(=O)CC=C[C@H]1C | -0.395 | 0.185 | 0.0089 | -0.157 | 0.593 | 0.806 | -0.392 | 0.632 | -0.375 | 0.574 (inactive)
COC(=O)[C@@H]1CC[C@H](C)[C@@H](c2ccc(C)cc2)N1C(=O)c1ccc(C=NOCC[C@@H]2C=C[C@H](OC(C)=O)[C@@H](COC(C)=O)O2)cc1 | 2.68 | 0.895 | -0.125 | 0.316 | 0.47 | 0.614 | -0.512 | 0.605 | 0.175 | 0.963 (inactive)
Cc1ccc(S(=O)(=O)N[C@H]2COC(=O)CC=C[C@H](C)[C@@H](NS(=O)(=O)c3ccc(C)cc3)COC(=O)CC=C[C@@H]2C)cc1 | -0.308 | 0.42 | 0.106 | 0.129 | 0.471 | 0.647 | -0.617 | 0.556 | 0.0337 | 0.846 (inactive)
CC(=O)OC[C@H]1O[C@H](CC=NO[C@H](C)c2cn([C@H](CO)Cc3ccccc3)nn2)C=C[C@@H]1OC(C)=O | 0.499 | 0.777 | -0.0453 | 0.0573 | 0.69 | 0.494 | -0.866 | 0.732 | 0.439 | 0.809 (inactive)
CO[C@H]1COC(=O)[C@@H](Cc2ccccc2)NC(=O)[C@@H](C)COC(=O)CCC[C@@H]1C | 4.12 | -0.666 | 0.0469 | -0.179 | 0.2 | 0.241 | -0.946 | 0.534 | -0.29 | 0.643 (inactive)
COCOc1ccc(Br)cc1C(=O)[C@@H]1O[C@H]1c1cccc(OC)c1 | -0.183 | 0.513 | 0.0147 | 0.488 | 0.339 | -0.0753 | 1.1 | 0.346 | 0.432 | -0.54 (inactive)
C=CC[C@@H]1C=C[C@H](ON=C[C@@H](C)[C@H](OCc2ccccc2)C(C)C)[C@@H](CO)O1 | -0.304 | -0.324 | -0.472 | -1.67 | -0.386 | -0.178 | -0.922 | 0.521 | -0.0625 | 0.888 (inactive)
CC(C)CON=C1C[C@@H](O)[C@@H](O)[C@@H]2[C@@H]3C(=O)N(C(C)(C)C)C(=O)[C@@H]3CC[C@H]12 | 1.15 | -0.264 | -0.0405 | 0.0972 | -0.924 | -0.546 | -0.125 | -0.52 | -0.0283 | 0.473 (inactive)
COc1cccc([C@H]2Oc3ccc(OC)cc3C(=NO[C@@H](C)c3cn([C@H](CO)Cc4ccccc4)nn3)[C@@H]2O)c1 | -2.13 | -0.92 | -0.104 | 0.778 | -0.476 | 0.109 | -1.09 | 0.102 | 0.305 | -0.0592 (inactive)
O=c1n(Cc2cc3c(cc2Cl)OCO3)c(=O)n2n1CC[C@@H]1C(=NOC[C@@H](O)COCc3ccco3)[C@H]3O[C@H]3[C@@H](O)[C@@H]12 | 0.0465 | 0.642 | -0.0676 | 0.354 | 0.568 | 0.546 | -0.15 | 0.414 | 0.004 | -0.357 (inactive)
